Laboratory results from the supplement of paper PMC6555819.

The sequences below were run on VDR:RXRa (NR concentration 270 nM, RXRa partner concentration 90 nM) (assay: PBM binding z-score (relative to random genomic background probes); higher = stronger binding; sequences stand for … in GC…GCGATTGACAGCGTAGAATGAAGG).
Protocol: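 Protein-binding microarray (Agilent 4x180K custom design, double-stranded 60-nt probes: 5' GC cap, 34-nt variable region, 24-nt constant primer region; full probe sequence given). Purified or IVT nuclear receptor:RXRα heterodimers (3:1 NR:RXRα, mostly 270:90 nM) or homodimers were incubated for 1 h in PBS with 2% milk and no ligand, then detected with Alexa488 antibodies. Fluorescence from o1-orientation probes (~5 replicates averaged) was converted to z-scores against 500 random hg19 background probes. Variable regions are seed direct-repeat (DR0–DR5) sites, all their single-nucleotide variants and half-site ablations.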
Work on TAGCCTAGGTCATGGGGCAGTATACCACGCGAAC yielded a PBM binding z-score of 2.45.
CCTACTGGGCCACGAAAAGTCATTGATTCAGTGA was tested, and the PBM binding z-score was -0.413.
AGTCAAAGTTCATCTAGGTAACCTAAGATATGCT was tested, and the PBM binding z-score was 5.11.
In the case of CTCCAAAGGTCGTGCTCAGGTGAGTATACCAAAC, the PBM binding z-score is reported as 3.59.
TAGCTTAGGTCATGCGGGCCAGTATAGTGTCGGC showed a PBM binding z-score of 3.13.
In the case of CCTCGGAGGACAGAAGGGCAGAGCTGTCCGCTTT, the PBM binding z-score is reported as -0.902.
Work on TCTTCTAGATCAATAGAGGTTAAGAAAGTGCGCT yielded a PBM binding z-score of 1.94.
For GGAACGAGGCCAAAGTTGATAGCATCTGTCGACG, the PBM binding z-score was -0.112.
With GGGACGAGGGCAAGTTGATAGCAGAGTTTGATGG the PBM binding z-score was 1.29.
With CCTATTAGATGACCATAAGGGCAACCGAAGCTCG the PBM binding z-score was 0.352.
Sequence CAAACTAGTTCACCGGAAGGTCAAAGTCCGCATG has a PBM binding z-score of 5.4.
ATATGTAGGTTACATCCGGGTCGTTCAGGCTATG showed a PBM binding z-score of 2.52.
With GATACAGGGTCAGCTAGAGGCCCGAGTATGGAAA the PBM binding z-score was 2.11.
ATCTCTAGGTAAGAAGTTCAGTGAAAGAGAGGAC showed a PBM binding z-score of 0.919.
In the case of CGTCCAAGGCCAAAGGTCAGTGAAGAGATGACGG, the PBM binding z-score is reported as 3.16.
With GGAACGAGGGCATTCGAGTTGGTAGCATGGCGAT the PBM binding z-score was 2.35.
TCTTGTAGATCAATAGAGCTTAAGAAAGTGCGCT was tested, and the PBM binding z-score was -0.108.
TCTAGTTGATCACGGAGGTCACACACGACGGGTA was tested, and the PBM binding z-score was 3.99.
Work on ACTTACGGATCAACGAGGTTATAGCACGCGTATA yielded a PBM binding z-score of 4.59.
CGAACTAGGTCATCCAGGACAATGAATACATTGA was tested, and the PBM binding z-score was 4.99.
In the case of CCAGACAGGTGACAGGTAACTCAGTCTGGTACGC, the PBM binding z-score is reported as -0.206.
GTACCAAGATGAATAGGTCGTTGATGAGTAGGCG showed a PBM binding z-score of -0.0191.
For ACTCGGAGGACAAAGGTCAAAGCTACGCCAGTGA, the PBM binding z-score was 4.8.
Work on CAGCCTAGGTCAGGGCCAATATAGGAGGAACGTT yielded a PBM binding z-score of 0.378.
For CGAACTAGGACATTGACAGGACAGTGAATAGTAA, the PBM binding z-score was -0.192.
Work on CAAATTAGGTCAAGGTCAAAGTCGGTTTGTGCCA yielded a PBM binding z-score of 5.33.
TCTATTAGTTGAAGGTCAACCGACGAGTCCGTTT showed a PBM binding z-score of 3.85.
For CCGACTGCGGCATAAGGTTACCATAAGCCAGCCC, the PBM binding z-score was 0.0281.
TAGCCTAGGTCATGTGCCAGTATACCACGCGAAC gave a PBM binding z-score of 2.35.
With CCGACTGAGGCAAGGTTACCATAACGCACAGCCA the PBM binding z-score was 0.0737.
Work on TCTTGTAGATCAAGCAGGTTAAGAAAGCCTGAGT yielded a PBM binding z-score of 0.61.
Work on CCTACTGGGCCATCAGGTCATTGCTATCAACGTT yielded a PBM binding z-score of 1.71.
AGACTGAGGTTAAGATCAGGGAAACAGAATACAT showed a PBM binding z-score of 0.967.
TCATATAGGTAAATGCTAGGTGAAACTCCGATCT was tested, and the PBM binding z-score was 0.855.
CCTACTGGGCCAACAGGTCATTGATATCAACGTT showed a PBM binding z-score of 1.93.
For ATATGTAGTTTACATCCGGGTCATTCAGGCTATG, the PBM binding z-score was 3.49.
ATCTCTAGGTATCAAGTTCAGTGAAAGAGAGGAC gave a PBM binding z-score of 1.94.
In the case of ATCGAAAGGTCGACGAGGTGAGTGTACACCGTTT, the PBM binding z-score is reported as 5.55.
CATACTAGGTCACAGAGGTCAAAGTCCGTGCGTA showed a PBM binding z-score of 7.98.
In the case of CGAACTCGGTCATCCAGGACAGTGAATACATTGA, the PBM binding z-score is reported as 2.61.
